# Inconclusive results are not listed. A number with no mark means an inactive call. Calls follow the shape of the dose curve; as a rule, active = well fitted inhibition curve with a large enough effect; inconclusive = small, poorly fitted or top-dose-only effect; inactive = flat fitted curve, though single readings scatter.
# Molecular target: Calcium and integrin-binding protein 1 (Homo sapiens) (UniProt Q99828)
# Experiment: Primary qHTS for Identification of Calcium Integrin Binding Protein 1 (CIB1) Competitor (AID 1508620);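 also: GST tagged CIB1 binding a fluorescein labelled alphaIIb integrin peptide tracer; top concentration of the series differs between compounds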
# Settings: CIB1-GST / FITC-alphaIIb peptide fluorescence polarization; series mostly up to 114 µM; activity change, negative = inhibition: at the top concentration
# Method in brief: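 CIB1-GST (1 uM final) and compound incubated 15 min at room temperature before adding FITC-alphaIIb peptide tracer (100 nM final). Competition for binding read by fluorescence polarization (ex 480, em 540) after another 15 min at room temperature.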
# % is scaled to controls: 0 for no effect and ±100 for the full control effect.
# Chain of Calcium and integrin-binding protein 1 (Homo sapiens) (Q99828 whole entry, looked up): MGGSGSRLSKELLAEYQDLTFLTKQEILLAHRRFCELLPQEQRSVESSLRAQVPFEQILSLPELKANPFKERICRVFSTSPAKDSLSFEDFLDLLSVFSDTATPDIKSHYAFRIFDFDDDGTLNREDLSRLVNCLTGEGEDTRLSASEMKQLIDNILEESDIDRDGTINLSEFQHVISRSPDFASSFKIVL
row,Compound,"activity change, negative = inhibition [%]"
1,Cc1cc(C)c(S(=O)(=O)Nc2cccc3cccnc23)c(C)c1,-5.15
2,O=C(Nc1ccc(-c2nc3ccccc3[nH]2)cc1)c1ccc2ncsc2c1,-5.53
3,Cc1cc2c(s1)c1cnn(Cc3ccc(F)c(C)c3)c(=O)c1n2C,7.04
4,CC(C)CC(O)C(=O)Nc1cc(C(F)(F)F)ccc1Cl (centres undefined),-2.6
5,COc1cccc(C2c3c(ncn(-c4ccccc4SC)c3=N)Oc3ccc4ccccc4c32)c1 (centres undefined),8.09
6,O=C(O)c1cccc(S(=O)(=O)N2CCN(S(=O)(=O)c3ccc4c(c3)OCCO4)CC2)c1,0.617
7,Cc1ccc2nc3sc(C(=O)N4CCOCC4)cc3cc2c1,-2.35
8,O=[N+]([O-])c1ccccc1S(=O)(=O)N1CCN(S(=O)(=O)c2ccc3c(c2)OCCO3)CC1,0.26
9,c1nc(NC[C@@H]2CCCO2)c2cc(-c3ccc4c(c3)OCO4)ccc2n1,-0.41
10,O=[S+]([O-])(c1ccc2ncsc2c1)N1CCN([S+](=O)([O-])c2c(F)cccc2F)CC1,6.26
11,Cc1ccc(NC(=O)CSc2nnc(-c3cccc([S+](=O)([O-])N4CCCC4)c3)n2-c2c(C)cccc2C)cc1,3.04
12,C[C@H]1CN(S(=O)(=O)c2c(F)cccc2F)CCN1S(=O)(=O)c1ccc2c(c1)OCCO2,-2.01
13,Cc1cc(-c2nc(Nc3ccc(F)c(F)c3)c3ccccc3n2)ccn1,14.4
14,O=C(NCCc1nc2ccccc2n1CCCc1ccccc1)C1CCCCC1,3.45
15,O=C(Nc1ccc2c(c1)OCCO2)c1ccc(-c2nc3ccccc3[nH]2)cc1,1.12
16,CC(=O)c1ccc(N2CCN(S(=O)(=O)c3ccc4c(c3)oc(=O)n4C)CC2)cc1,5.68
17,Cn1c2ccsc2c2ncn(Cc3ccc(F)cc3)c(=O)c21,-1.3
18,Clc1ccccc1-c1nc(NCc2ccc(-c3cccnc3)cc2)c2ccccc2n1,-2.98
19,Cc1ccc(OCCn2c(CCNC(=O)c3ccccc3C(F)(F)F)nc3ccccc32)cc1,0.445
20,O=S(=O)(NN1CCOCC1)c1ccc(Br)cc1,-2.76

row,Compound,"activity change, negative = inhibition [%]"
1,O=C(CN1C(=O)N/C(=C\c2cccn2-c2cccc(C(=O)O)c2)C1=O)Nc1ccc(F)cc1,6.14
2,COc1ccc(-c2nc3ccc(Cl)cc3c(=O)n2Cc2ccccc2)cc1COc1ccc(NC(C)=O)cc1,3.89
3,O=C(CSc1nnc(-c2cccc(S(=O)(=O)N3CCCC3)c2)n1-c1ccccc1)Nc1ccc(Cl)cc1,-0.82
4,COc1cccc(-c2nc(SC)nc3sc(C(=O)NC(C)(C)C)c(N)c23)c1,-3.91
5,O=C(Nc1cccc(Cc2ccccc2)n1)c1ccc(-c2cccc([N+](=O)[O-])c2)o1,1.05
6,O=C1c2ccccc2NC(c2ccc(-c3cccs3)o2)N1O (centres undefined),-18.8
7,O=S(=O)(c1ccc(Br)cc1)N1CCN(S(=O)(=O)c2ccc3c(c2)OCCO3)CC1,5.25
8,COc1ccc(C2Nc3cccc(OC)c3C(=O)N2Cc2ccccc2)cc1COc1ccc(NC(C)=O)cc1 (centres undefined),8.32
9,CCOc1ccc(CCNC(=O)c2cc3sccc3n2Cc2ccccc2)cc1OCC,0.206
10,COc1ccc(CN(Cc2ccccc2)C(=O)c2ccccc2)cc1COc1ccc(NC(C)=O)cc1,0.803
11,O=C1CCc2cc(S(=O)(=O)Nc3ccc(F)c(Cl)c3)ccc2N1,-3.43
12,N#Cc1c(-c2ccc(Cl)cc2)no[n+]1[O-],-2.28
13,COc1ccc(-c2ccc3ncnc(NCc4ccc(C)o4)c3c2)cc1OC,5.1
14,COc1cccc(OC)c1C1=Nn2c(nnc2-c2ccccc2C)SC1,8.22
15,COc1ccc(NC(=O)C2=C(C)NC(Nc3nc4ccccc4o3)=NC2c2ccccc2Br)cc1 (centres undefined),0.993
16,CC(C)(C)OC(=O)N1CCN(c2ncc(NCc3ccc(-c4ccc(C#N)cc4)o3)cn2)CC1,6.4
17,N#Cc1c(-c2cccc([N+](=O)[O-])c2)no[n+]1[O-],-7.22
18,COc1cccc(C2=Nn3c(nnc3-c3ccc(OC)c(OC)c3)SC2)c1,-2.16
19,c1nc(NCC2CCCC2)c2cc(-c3ccc4c(c3)OCO4)ccc2n1,10.5

# Source: PubChem BioAssay (NCATS)
